This excerpt belongs to a sample that is enriched for hits.
NTMT1 inhibitor: blocks human N-terminal methyltransferase 1 activity; NTMT1 MTase-Glo SAH luminescence, purified enzyme; Potency, µM (top dose mostly 114 µM), inactives show at the top dose activity change, negative = inhibition, most hits filed as inhibitors; 2.5% of 59,000 active;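 further: potency means the concentration at half of the fitted maximal effect; plate controls were DMSO vehicle for no effect and no enzyme for full effect; nearly all actives have a fitted effect of over 65% in size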
HTT promoter inh: HTT promoter inhibition; HEK293 HTT promoter firefly luciferase reporter, 24 h; Potency, µM (top dose mostly 57.5 µM), for inactives: at the top dose activity change, negative = inhibition, hits mostly inhibitors; 0.93% of 48,000 active; further: potency means the concentration at half of the fitted maximal effect; nearly all actives have a fitted effect of over 50% in size
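HEK293 cells carrying firefly luciferase reporters were seeded at 2,500 per well in Opti-MEM and cultured for 24 h. They were then treated with compounds at up to 57.5 uM final for 24 h at 37 degrees C before Dual-Glo luminescence readout.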
HTT-AS promoter: activators of huntingtin-antisense promoter activity; HEK293 HTT-AS promoter firefly luciferase reporter, 24 h; response scale: percent change from vehicle, -100% = no light; Potency, µM (series often up to 57.5 µM), inactives show at the highest dose activity change, positive = activation, actives largely listed as activators; 0.24% of 48,000 active; further: potency means the concentration at half of the fitted maximal effect; nearly all actives have a fitted effect of over 55% in size
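Firefly luciferase readout (Dual-Glo, 10 min RT) after 24 h, 37 °C compound exposure (final up to 57.5 uM) of HEK293 reporter cells cultured 24 h beforehand; PTC124 at 50 uM final as control inhibitor; activity scaled vehicle 0%, zero RLU -100%.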
DYRK1A inh-1: blocks recombinant human DYRK1A kinase activity; recombinant DYRK1A, Kinase-Glo ATP depletion luminescence; Potency, µM (top dose mostly 76.9 µM), inactives show at the top dose activity change, negative = inhibition, usual class: inhibitors; AID 2705; shares compounds with NTMT1 inhibitor; 80% of 100 active
CLK4 RBC: CLK4 kinase inhibition, SAR round 2. shares compounds with NTMT1 inhibitor. Reaction Biology kinase assay, 10 uM ATP. Potency, µM, hits mostly inhibitors. 100% of 65 active; calls by dose curve
DYRK1A inh-2: DYRK1A kinase inhibition. Reaction Biology kinase assay, 10 uM ATP. Potency, µM, hits mostly inhibitors. 90% of 65 active. shares compounds with NTMT1 inhibitor;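 active means compounds that showed inhibition of Dyrk1a and received a fitted potency; inactive means compounds that showed no inhibition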
CLK2 RBC: CLK2 kinase inhibition | shares compounds with NTMT1 inhibitor | Reaction Biology kinase assay, 10 uM ATP | Potency, µM, actives largely listed as inhibitors | 90% of 65 active | AID 504427;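 active means compound that inhibits Clk2 kinase in the dose series, with an IC50 potency reported; inactive means no inhibition seen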
CLK3 RBC: inhibitors of human CLK3 kinase | shares compounds with NTMT1 inhibitor | recombinant CLK3 kinase assay, 10 uM ATP | Potency, µM, hits mostly inhibitors | 40% of 65 active;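 active means compounds that inhibited Clk3 enough in the ten-dose series to give a half-maximal potency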
DYRK1B inh: DYRK1B kinase inhibition; shares compounds with NTMT1 inhibitor; Recombinant Dyrk1b kinase assay, 10 uM ATP; Potency, µM, most hits filed as inhibitors; 80% of 65 active;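 active means compounds whose dose response shows an inhibitor phenotype against the kinase Dyrk1b; inactive means compounds showing no inhibitor phenotype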
CLK1 RBC: CLK1 kinase inhibition | shares compounds with NTMT1 inhibitor | recombinant Clk1 kinase assay, 10 uM ATP | Potency, µM, hits mostly inhibitors | 90% of 65 active | AID 504430;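 active means compounds that block the splicing kinase Clk1 enough to give a fitted half-inhibition concentration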
Sfp qHTS opt: inhibitors of Bacillus subtilis Sfp PPTase, optimization followup; purified Sfp PPTase enzyme activity, qHTS; Potency, µM (titrated, usually from 114 µM), for inactives: at the highest dose activity change, negative = inhibition, actives largely listed as inhibitors; 78% of 230 active; AID 540350; shares compounds with NTMT1 inhibitor
Bsub HM489 growth: reduces growth of B. subtilis HM489 strain; shares compounds with NTMT1 inhibitor; B. subtilis HM489 (acpS-) growth, BacTiter-Glo, 5 h; Potency, µM (doses to about 114 µM), for inactives: at the highest dose activity change, negative = inhibition, actives largely listed as inhibitors; 50% of 220 active
Sfp PPTase gel: inhibits B. subtilis Sfp PPTase in gel assay | purified Sfp PPTase, gel-based product detection | AID 540355 | shares compounds with NTMT1 inhibitor | 54% of 220 active | Potency, µM (doses to about 250 µM), inactives show at the highest dose activity change, negative = inhibition, usual class: inhibitors
Sfp inh SAR2: inhibitors of Bacillus subtilis Sfp PPTase, SAR round 2. 87% of 230 active. purified Sfp enzyme, PPTase activity, qHTS. AID 602370. Potency, µM (top dose mostly 57.1 µM), for inactives: at the top dose activity change, negative = inhibition, usual class: inhibitors. shares compounds with NTMT1 inhibitor
HSD17B4 counter: HSD17B4 (human) inhibition, HPGD counter-screen; shares compounds with NTMT1 inhibitor; purified HSD17B4, estradiol/NAD+, NADH fluorescence; Potency, µM (highest dose often 57.1 µM), for inactives: at the top dose activity change, negative = inhibition, usual class: inhibitors; 10% of 230 active
Target sequence (P51659 whole entry, looked up): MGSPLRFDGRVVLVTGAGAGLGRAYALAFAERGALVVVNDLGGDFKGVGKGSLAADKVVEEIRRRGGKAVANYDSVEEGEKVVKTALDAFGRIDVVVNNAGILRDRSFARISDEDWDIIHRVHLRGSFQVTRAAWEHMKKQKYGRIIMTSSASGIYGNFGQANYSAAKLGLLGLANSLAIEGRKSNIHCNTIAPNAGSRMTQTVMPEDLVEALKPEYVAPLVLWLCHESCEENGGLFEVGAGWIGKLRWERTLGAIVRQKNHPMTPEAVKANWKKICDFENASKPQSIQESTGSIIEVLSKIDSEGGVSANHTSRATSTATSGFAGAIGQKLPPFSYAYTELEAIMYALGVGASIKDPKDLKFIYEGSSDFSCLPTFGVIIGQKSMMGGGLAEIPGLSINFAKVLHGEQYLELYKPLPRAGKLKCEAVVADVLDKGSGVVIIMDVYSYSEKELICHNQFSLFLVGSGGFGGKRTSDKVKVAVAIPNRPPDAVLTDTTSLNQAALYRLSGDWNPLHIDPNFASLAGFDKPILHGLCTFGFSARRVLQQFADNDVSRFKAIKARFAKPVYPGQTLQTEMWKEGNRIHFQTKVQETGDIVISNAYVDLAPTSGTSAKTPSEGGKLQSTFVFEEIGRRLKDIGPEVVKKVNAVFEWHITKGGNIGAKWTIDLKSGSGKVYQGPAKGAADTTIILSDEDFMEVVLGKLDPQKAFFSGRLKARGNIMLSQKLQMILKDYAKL
ALDH1A1 inh: inhibits human ALDH1A1, off-target for HPGD inhibitors; shares compounds with NTMT1 inhibitor; recombinant ALDH1A1, NADH fluorescence, propionaldehyde/NAD+; AID 743195; Potency, µM (doses to about 57.1 µM), without a hit: at the top dose activity change, negative = inhibition, actives largely listed as inhibitors; 93% of 230 active
NNMT inh: counter-screen for NTMT1 inhibitors: human NNMT inhibition; shares compounds with NTMT1 inhibitor; AID 1645878; NNMT MTase-Glo luminescence, SAH detection; Potency, µM (series often up to 57.1 µM), without a hit: top-dose activity, negative = inhibition, usual class: inhibitors; 10% of 120 active
* = called active by the depositor; i = inactive; ? = inconclusive; . = no result shown; ! = a repeat was not active; [ ] = another dose, or the depositor's remark. Unless noted, the call rests on the fitted dose curve; in most records, active means well fitted curve in the direction sought with a large enough effect; inconclusive means small, poorly fitted or top-dose-only effect, or another doubt; inactive means no such curve, though single readings can be large; an effect the other way counts as inactive or inconclusive.

SMILES | NTMT1 inhibitor | HTT promoter inh | HTT-AS promoter | others
O=C(Nc1ncc(-c2ccccc2)s1)c1ccc(-c2cccc([N+](=O)[O-])c2)o1 | 3.8%[57.5 µM] | . | .
O=c1nc(-c2ccccn2)sc2ccccc12 | 20µM* | . | . | NNMT inh=?
CCOC(=O)c1ccc2ncc(C(=O)OCC)c(NCCc3ccc(OC)c(OC)c3)c2c1 | -20.5% | -19.1% | -18.4%
COc1cc2c(NC3CCN(C)CC3)nc(N3CCCN(C)CC3)nc2cc1OCCCN(C)C | -18.1% | . | .
CC[C@H]1OC(=O)[C@H](C)[C@@H](O[C@H]2C[C@@](C)(OC)[C@@H](O)[C@H](C)O2)[C@H](C)[C@@H](O[C@@H]2O[C@H](C)C[C@H](N(C)C)[C@H]2O)[C@](C)(O)C[C@@H](C)C(=O)[C@H](C)[C@H]2OC(=O)O[C@@]21C | 4.9%[57.5 µM] | . | .
COc1cc(O)c2c(c1)C1=CC(O)C(O)CC1(C)OC2=O (stereo not given) | 4.2%[57.5 µM] | . | .
NCC(CNc1nc(Nc2cccc(NC(=O)N3CCCC3)c2)ncc1I)C(=O)c1cccs1 (stereo not given) | ? | . | . | NNMT inh=?
CC(=O)N[C@H]1[C@H](O[C@H]2CC[C@@]3(C)C(CC[C@]4(C)C3CC=C3C5CC(C)(C)CC[C@]5(C(=O)O)C(O)C[C@]34C)C2(C)C)O[C@H](CO[C@@H]2O[C@H](C)[C@H](O)[C@H](O)[C@H]2O[C@@H]2OC[C@@H](O)[C@H](O)[C@H]2O)[C@@H](O)[C@@H]1O (stereo not given in full) | 15.4%[12.6 µM] | . | .
Cc1nc(C#Cc2ccnc(Cl)c2)c(C)n1-c1ccc(OC(F)(F)F)cc1 | ? | . | . | NNMT inh=-16.5%
COc1ccc(CC(=O)Nc2sc3c(c2C(=O)Nc2cccc(Cl)c2)CCCCC3)cc1 | 19.4% | ? | -79.3%
CC[C@@H](C)Nc1cc(C(=O)NC2CC3CC[C@@H](C2)N3c2ccc(C(=O)C3CC3)cn2)c(C)cc1C(N)=O (stereo not given in full) | 4.1%[57.5 µM] | . | . | NNMT inh=-20.8%
CC(=O)c1ccc(N2CCN(C(=S)Nc3cc(C)ccn3)CC2)cc1 | ? | . | . | Sfp qHTS opt=5.91µM*;Bsub HM489 growth=16.7µM*;Sfp PPTase gel=5.01µM*;Sfp inh SAR2=1.02µM*;HSD17B4 counter=?;ALDH1A1 inh=7.64µM*
C=Cc1cc2oc(-c3ccc(O)c(F)c3)nc2cc1O | 28.2µM* | . | . | NNMT inh=?
O=C1NCc2nc3ccccc3c(=O)n2C1Cc1c[nH]c2ccccc12 (stereo not given) | 7.3%[29.8 µM] | . | .
COc1ccc(NC(=S)N2CCN(c3cccc(C(F)(F)F)c3)CC2)nc1 | ? | . | . | Sfp qHTS opt=?;Bsub HM489 growth=6.8%;Sfp PPTase gel=-63.7%;Sfp inh SAR2=?;HSD17B4 counter=-14.6%;ALDH1A1 inh=3.41µM*
FC(F)(F)c1ccc(-c2ccc(CNc3nc(-c4ccccc4C(F)(F)F)nc4ccccc34)cc2)cn1 | -15.2% | . | .
Cc1ccnc(CC(=S)N2CCN(c3cccc(C(F)(F)F)c3)CC2)c1 | -0.2% | . | . | Sfp qHTS opt=23.5µM*;Bsub HM489 growth=?;Sfp PPTase gel=10µM*;Sfp inh SAR2=?;HSD17B4 counter=?;ALDH1A1 inh=9.61µM*
Cc1cccc(-n2ncc(C(=O)N3CCN(c4ccc(C)cc4C)CC3)c2C2CCN(C(=O)OC(C)(C)C)CC2)c1 | 2.6% | 3.3% | 3.7%
CCc1ccc2nc(N3CCN(C(=O)C4CC4)CC3)sc2c1 | -6.7% | 2.2% | ?
CCOC(=O)c1ccc(-c2ccc3ncnc(NCc4ccc(C)o4)c3c2)o1 | ? | . | . | DYRK1A inh-1=5.82µM*
O=C(Nc1ccc(S(=O)(=O)C(F)(F)F)cc1)C1=CCN(c2ncccc2C(F)(F)F)CC1 | 8.8%[57.5 µM] | . | . | NNMT inh=-12.4%
C[C@]12CC[C@@H]3c4ccc(O)c(O)c4CC[C@H]3[C@@H]1CCC2=O | 28.2µM* | . | . | NNMT inh=35.5µM*
O=C(O)c1ccnc(-c2cc(C(=O)NCCc3ccccc3)ccn2)c1 | ? | 2.9% | .
C=CC(C)(O)C1CC2C3(C)CCCC(C)(C)C3C(O)C(O)C2(C)O1 (stereo not given) | 7.7%[29.8 µM] | . | .
c1nc(NCCc2cnc[nH]2)c2ccc(-c3ccc4c(c3)OCO4)cc2n1 | -17.6% | . | . | DYRK1A inh-1=23.2µM*
CNS(=O)(=O)Nc1nccc(Cc2c(C)c3ccc(Oc4ncccn4)cc3oc2=O)c1F | 4.5% | . | .
COc1ccc(NC(=O)c2cccnc2)cc1S(=O)(=O)Nc1ccc(Br)cc1 | 1.6% | . | .
COc1ccc2cc3cc(C(=O)N4CCN(c5cccc(C(F)(F)F)c5)CC4)sc3nc2c1 | 5.6% | -14.2% | -14.8%

Screening data as filed in PubChem.
